Inconclusive results are not listed. Active and inactive are the calls of the source. How the source made its calls, unless noted: active means hit-call score of the fitted dose curve at least 0.9, where 1 is the maximum; inconclusive means response in the unintended direction; inactive means score below 0.9.
How the values were obtained:
[1] = biological target: X-box-binding protein 1 (Homo sapiens) (UniProt P17861); test: ATG_Xbp1_CIS: Attagene CIS-FACTORIAL HepG2 Assay for human X-box Binding Protein 1 (XBP1) (AID 2282972; active means hit-call score of the fitted dose curve at least 0.9, where 1 is the maximum; inactive means score below 0.9); details: HepG2 XBP1 cis-element reporter, Attagene multiplex; actives raise or lower the signal
Chain of X-box-binding protein 1 (Homo sapiens) (P17861 whole entry, looked up): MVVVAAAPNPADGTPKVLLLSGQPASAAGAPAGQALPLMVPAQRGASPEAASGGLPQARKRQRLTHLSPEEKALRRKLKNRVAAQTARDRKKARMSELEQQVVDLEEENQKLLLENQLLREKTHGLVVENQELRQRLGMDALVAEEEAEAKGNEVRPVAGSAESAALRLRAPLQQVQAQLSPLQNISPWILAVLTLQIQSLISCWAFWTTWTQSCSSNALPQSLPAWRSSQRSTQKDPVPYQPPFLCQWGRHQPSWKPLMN
In short: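 Multiplexed cis-reporter readout in transfected HepG2 liver cells. Exposure lasted 24 hours. Activity in either direction was fitted against DMSO as negative control and baseline.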

[2] = ATG_M_19_TRANS: Attagene TRANS-FACTORIAL HepG2 Assay for M19 Transcription Factor (Internal Marker) (AID 2282974); details: HepG2 Attagene TRANS-FACTORIAL M19 internal marker reporter
In short: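 Reporter mRNA induction was measured in transfected HepG2 cells 24 h after dosing. Endpoint fitted upward relative to DMSO and serves as a background control within the multiplexed TRANS panel.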

[3] = ATG_GAL4_TRANS: Attagene TRANS-FACTORIAL HepG2 Assay for GAL4 (Internal Marker) (AID 2282976); details: HepG2 Attagene TRANS GAL4 internal marker reporter
In short: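 Background-control readout: GAL4-UAS reporter transcript in transiently transfected HepG2 cells after 24 h compound exposure. Measured by RT-PCR, 6-FAM primer extension, HpaI digest and capillary electrophoresis; gain-of-signal fit versus DMSO.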

[4] = biological target: Bile acid receptor (Homo sapiens) (UniProt Q96RI1); test: ATG_FXR_TRANS: Attagene TRANS-FACTORIAL HepG2 Assay for Farnesoid X Receptor (FXR) (AID 2282979); details: HepG2 Attagene TRANS FXR-GAL4 reporter transcription;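 further: hits raise reporter mRNA above DMSO so AC50 marks FXR activation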
Chain of Bile acid receptor (Homo sapiens) (Q96RI1 whole entry, looked up, the tested form may be a part): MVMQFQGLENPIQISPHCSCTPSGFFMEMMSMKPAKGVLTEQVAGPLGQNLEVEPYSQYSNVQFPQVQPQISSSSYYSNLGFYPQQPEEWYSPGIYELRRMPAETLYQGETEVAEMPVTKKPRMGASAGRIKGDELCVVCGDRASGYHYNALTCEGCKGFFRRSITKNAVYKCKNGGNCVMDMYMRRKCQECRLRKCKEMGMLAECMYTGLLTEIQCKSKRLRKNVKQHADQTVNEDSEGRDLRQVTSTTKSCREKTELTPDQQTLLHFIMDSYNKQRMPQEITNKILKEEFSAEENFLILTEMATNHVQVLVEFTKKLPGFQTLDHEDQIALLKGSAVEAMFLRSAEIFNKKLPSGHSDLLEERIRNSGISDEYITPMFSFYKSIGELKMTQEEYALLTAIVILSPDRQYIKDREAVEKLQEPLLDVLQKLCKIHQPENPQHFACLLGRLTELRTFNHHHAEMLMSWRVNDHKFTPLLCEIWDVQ
In short: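 HepG2 cells were transiently transfected with GAL4-UAS reporters driven by chimeric NR-Gal4 proteins and dosed for 24 h. Reporter mRNA was quantified by RT-PCR, fluorescent labelling, HpaI digestion and capillary electrophoresis, with gain of signal scored versus DMSO.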

[5] = ATG_M_06_TRANS: Attagene TRANS-FACTORIAL HepG2 Assay for M06 Transcription Factor (Internal Marker) (AID 2282983); details: HepG2 Attagene TRANS M06 internal marker reporter
In short: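 mRNA levels of a reporter transcript, quantified as FAM fluorescence on capillary electrophoresis, served as readout. HepG2 cells expressing exogenous GAL4-chimera reporter constructs were exposed for 24 h. Gain of signal over DMSO was evaluated.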

[6] = biological target: Transcriptional activator Myb (Homo sapiens) (UniProt P10242); test: ATG_Myb_CIS: Attagene CIS-FACTORIAL HepG2 Assay for human Myeloblastosis (Myb) Proto-Oncogene Transcription Factor (AID 2282986; active means hit-call score of the fitted dose curve at least 0.9, where 1 is the maximum; inactive means score below 0.9); details: HepG2 Attagene CIS-FACTORIAL Myb reporter transcription; actives raise or lower the signal
Chain of Transcriptional activator Myb (Homo sapiens) (P10242 whole entry, looked up): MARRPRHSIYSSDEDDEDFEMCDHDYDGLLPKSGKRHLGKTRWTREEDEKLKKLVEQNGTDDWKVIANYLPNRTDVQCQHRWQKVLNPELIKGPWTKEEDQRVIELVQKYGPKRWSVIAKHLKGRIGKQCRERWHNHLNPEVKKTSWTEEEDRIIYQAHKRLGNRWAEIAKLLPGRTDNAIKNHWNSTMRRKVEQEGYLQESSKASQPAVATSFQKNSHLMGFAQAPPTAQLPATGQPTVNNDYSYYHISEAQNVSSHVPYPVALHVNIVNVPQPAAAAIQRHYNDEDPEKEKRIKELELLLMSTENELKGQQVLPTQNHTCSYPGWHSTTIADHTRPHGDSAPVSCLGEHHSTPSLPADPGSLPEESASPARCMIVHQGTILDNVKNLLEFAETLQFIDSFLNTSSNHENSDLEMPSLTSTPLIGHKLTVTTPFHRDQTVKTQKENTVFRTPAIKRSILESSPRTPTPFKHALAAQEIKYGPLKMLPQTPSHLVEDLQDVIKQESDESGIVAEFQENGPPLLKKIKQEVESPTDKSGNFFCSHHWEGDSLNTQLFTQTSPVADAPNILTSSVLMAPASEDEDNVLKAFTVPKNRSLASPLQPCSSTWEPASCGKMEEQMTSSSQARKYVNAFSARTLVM
In short: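 Transiently transfected HepG2 cells, treated 24 h. Reporter mRNA quantified by RT-PCR/capillary electrophoresis; bidirectional fit relative to DMSO.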

[7] = biological target: Nuclear respiratory factor 1 (Homo sapiens) (UniProt Q16656); test: ATG_NRF1_CIS: Attagene CIS-FACTORIAL HepG2 Assay for human Nuclear Respiratory Factor 1 (NRF1) Orphan Gene (AID 2282987; active means hit-call score of the fitted dose curve at least 0.9, where 1 is the maximum; inactive means score below 0.9); details: HepG2 NRF1 cis-element reporter, Attagene multiplex; actives raise or lower the signal
Chain of Nuclear respiratory factor 1 (Homo sapiens) (Q16656 whole entry, looked up, the tested form may be a part): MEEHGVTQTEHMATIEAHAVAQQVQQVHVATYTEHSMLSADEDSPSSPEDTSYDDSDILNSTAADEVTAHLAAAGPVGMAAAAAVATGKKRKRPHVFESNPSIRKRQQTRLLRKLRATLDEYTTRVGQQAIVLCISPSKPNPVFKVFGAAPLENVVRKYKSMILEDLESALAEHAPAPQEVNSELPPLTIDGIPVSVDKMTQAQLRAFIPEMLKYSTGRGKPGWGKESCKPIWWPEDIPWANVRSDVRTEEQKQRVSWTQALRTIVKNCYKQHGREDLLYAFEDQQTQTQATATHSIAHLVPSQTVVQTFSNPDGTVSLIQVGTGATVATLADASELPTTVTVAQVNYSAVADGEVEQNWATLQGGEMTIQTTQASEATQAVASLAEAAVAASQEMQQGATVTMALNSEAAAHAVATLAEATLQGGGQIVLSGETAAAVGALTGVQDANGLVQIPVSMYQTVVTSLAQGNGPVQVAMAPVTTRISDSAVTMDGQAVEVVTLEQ
In short: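 Cells (HepG2, transient MRTU transfection) are exposed to compound for 24 h, then RNA isolated and reporter mRNA amplified and fluorescently labelled. Fragments are separated by capillary electrophoresis; signal change is fitted bidirectionally relative to DMSO.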

[8] = ATG_NFI_CIS: Attagene CIS-FACTORIAL HepG2 Assay for human Nuclear Factor I (NFI) (AID 2282989; active means hit-call score of the fitted dose curve at least 0.9, where 1 is the maximum; inactive means score below 0.9); details: HepG2 cis-regulatory reporter, NFI response element transcription; actives raise or lower the signal
In short: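 Transient MRTU transfection of HepG2 → 24 h chemical dosing → total RNA, oligo(dT) RT → PCR, 6-FAM primer extension, HpaI cut → capillary electrophoresis. Endpoint fitted bidirectionally relative to DMSO.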

[9] = biological target: Myc proto-oncogene protein (Homo sapiens) (UniProt P01106); test: ATG_Myc_CIS: Attagene CIS-FACTORIAL HepG2 Assay for human Myelocytomatosis (Myc) Proto-Oncogene Transcription Factor (AID 2282990; active means hit-call score of the fitted dose curve at least 0.9, where 1 is the maximum; inactive means score below 0.9); details: HepG2, Attagene cis-reporter transcription factor activity; actives raise or lower the signal
Chain of Myc proto-oncogene protein (Homo sapiens) (P01106 whole entry, looked up, the tested form may be a part): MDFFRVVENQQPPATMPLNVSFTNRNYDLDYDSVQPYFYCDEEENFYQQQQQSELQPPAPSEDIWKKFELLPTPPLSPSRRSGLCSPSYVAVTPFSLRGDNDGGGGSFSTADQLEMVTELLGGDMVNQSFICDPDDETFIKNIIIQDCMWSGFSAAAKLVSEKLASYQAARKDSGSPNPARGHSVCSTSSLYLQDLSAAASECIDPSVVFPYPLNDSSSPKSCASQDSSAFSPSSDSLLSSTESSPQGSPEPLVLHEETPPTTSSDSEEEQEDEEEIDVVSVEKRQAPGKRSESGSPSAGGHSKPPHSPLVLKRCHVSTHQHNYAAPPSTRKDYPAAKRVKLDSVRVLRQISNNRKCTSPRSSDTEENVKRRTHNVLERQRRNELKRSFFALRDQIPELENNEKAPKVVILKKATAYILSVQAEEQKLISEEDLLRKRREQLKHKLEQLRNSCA
In short: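 Read-out: fluorescent reporter mRNA fragments resolved by capillary electrophoresis after RT-PCR. Human HepG2 liver cells carried transfected cis-element reporter units and were dosed for 24 h. Gain or loss of signal fitted relative to DMSO baseline.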

[10] = biological target: Hepatocyte nuclear factor 4-alpha (Homo sapiens) (UniProt P41235); test: ATG_HNF4a_TRANS: Attagene TRANS-FACTORIAL HepG2 Assay for human Hepatocyte Nuclear Factor 4 alpha (HNF4a) (AID 2282982); details: HepG2 HNF4a transactivation reporter, mRNA readout
Chain of Hepatocyte nuclear factor 4-alpha (Homo sapiens) (P41235 whole entry, looked up): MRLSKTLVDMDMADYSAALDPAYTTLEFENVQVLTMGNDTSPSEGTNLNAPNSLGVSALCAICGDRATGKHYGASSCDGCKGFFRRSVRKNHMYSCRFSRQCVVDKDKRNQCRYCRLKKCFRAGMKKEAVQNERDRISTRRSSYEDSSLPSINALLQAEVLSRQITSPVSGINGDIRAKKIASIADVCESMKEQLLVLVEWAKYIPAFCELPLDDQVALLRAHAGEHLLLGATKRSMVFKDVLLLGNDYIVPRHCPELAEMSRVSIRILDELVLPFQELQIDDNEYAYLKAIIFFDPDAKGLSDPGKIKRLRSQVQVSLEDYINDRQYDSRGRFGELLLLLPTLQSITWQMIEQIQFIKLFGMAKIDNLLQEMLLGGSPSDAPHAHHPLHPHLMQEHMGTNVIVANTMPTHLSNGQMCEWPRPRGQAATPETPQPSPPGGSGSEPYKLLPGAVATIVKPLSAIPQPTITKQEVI
In short: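 Transient MRTU transfection of HepG2, 24 h dosing. Readout: reporter mRNA via RT-PCR + capillary electrophoresis, fluorescence; activity fit upward relative to DMSO control.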

[11] = biological target: Nuclear receptor subfamily 4 group A member 2 (Homo sapiens) (UniProt P43354); test: ATG_NURR1_TRANS: Attagene TRANS-FACTORIAL HepG2 Assay for human Nuclear Receptor Related Protein 1 (NURR1) (AID 2282985); details: HepG2 Attagene TRANS reporter, mRNA readout
Chain of Nuclear receptor subfamily 4 group A member 2 (Homo sapiens) (P43354 whole entry, looked up, the tested form may be a part): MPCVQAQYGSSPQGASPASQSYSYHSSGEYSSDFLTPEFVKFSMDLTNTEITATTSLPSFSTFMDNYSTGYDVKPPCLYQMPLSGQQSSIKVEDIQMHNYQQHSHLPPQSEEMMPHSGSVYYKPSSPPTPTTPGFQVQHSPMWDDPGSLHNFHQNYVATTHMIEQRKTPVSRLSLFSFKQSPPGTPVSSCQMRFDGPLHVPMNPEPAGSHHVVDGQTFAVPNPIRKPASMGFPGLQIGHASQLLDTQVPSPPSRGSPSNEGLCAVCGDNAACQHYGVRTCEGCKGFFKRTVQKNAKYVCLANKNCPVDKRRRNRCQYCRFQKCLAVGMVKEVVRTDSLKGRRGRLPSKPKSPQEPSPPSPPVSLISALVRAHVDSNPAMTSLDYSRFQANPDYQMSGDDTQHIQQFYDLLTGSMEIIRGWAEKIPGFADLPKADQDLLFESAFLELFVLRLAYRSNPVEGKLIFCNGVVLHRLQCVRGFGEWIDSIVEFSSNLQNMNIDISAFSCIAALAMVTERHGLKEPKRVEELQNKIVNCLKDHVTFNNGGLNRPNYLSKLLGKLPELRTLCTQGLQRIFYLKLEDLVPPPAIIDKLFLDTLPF
In short: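 Read-out: reporter mRNA induction by RT-PCR plus capillary electrophoresis with fluorescence detection, after 24 h dosing of transfected HepG2 cells. Exogenous NR-Gal4 chimera activity drives GAL4-UAS reporter; activity fitted upward versus DMSO.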

[12] = biological target: Glucocorticoid receptor (Homo sapiens) (UniProt P04150); test: ATG_GR_TRANS: Attagene TRANS-FACTORIAL HepG2 Assay for human Glucocorticoid Receptor (GR) (AID 2282978); details: HepG2 Attagene TRANS GR reporter, mRNA transcription;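 further: activators score as hits since higher reporter transcript over DMSO is fitted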
In short: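 Reporter transcript levels, detected by fluorescence after RT-PCR and capillary electrophoresis, served as the endpoint. HepG2 cells bearing transfected GAL4-UAS reporters responsive to NR-GAL4 chimeras were incubated with compound 24 h; DMSO defined baseline.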

[13] = biological target: Oxysterols receptor LXR-beta (Homo sapiens) (UniProt P55055); test: ATG_LXRb_TRANS: Attagene TRANS-FACTORIAL HepG2 Assay for human Liver X Receptor beta (LXRb) (AID 2282981); details: HepG2 Attagene TRANS GAL4-LXRb reporter, mRNA
Chain of Oxysterols receptor LXR-beta (Homo sapiens) (P55055 whole entry, looked up, the tested form may be a part): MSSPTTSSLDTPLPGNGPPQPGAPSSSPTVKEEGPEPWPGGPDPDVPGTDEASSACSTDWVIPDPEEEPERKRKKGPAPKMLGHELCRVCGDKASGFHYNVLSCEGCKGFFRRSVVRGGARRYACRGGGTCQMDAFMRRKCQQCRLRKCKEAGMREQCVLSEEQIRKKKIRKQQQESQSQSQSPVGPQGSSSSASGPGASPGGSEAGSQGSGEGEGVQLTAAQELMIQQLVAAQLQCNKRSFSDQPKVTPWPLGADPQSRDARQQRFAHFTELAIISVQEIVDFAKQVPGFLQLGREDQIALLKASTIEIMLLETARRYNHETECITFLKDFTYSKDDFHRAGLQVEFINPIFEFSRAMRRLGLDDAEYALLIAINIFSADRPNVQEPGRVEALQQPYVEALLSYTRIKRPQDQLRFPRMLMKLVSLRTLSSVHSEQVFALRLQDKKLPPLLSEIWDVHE
In short: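 Readout: fluorescent reporter mRNA fragments resolved by capillary electrophoresis after RT-PCR. System: transiently transfected human HepG2, exogenous LXRb-Gal4 chimera driving GAL4-UAS reporter, 24 h dosing. Activity fitted upward against DMSO baseline.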

[14] = ATG_M_32_TRANS: Attagene TRANS-FACTORIAL HepG2 Assay for M32 Transcription Factor (Internal Marker) (AID 2282984); details: HepG2 Attagene TRANS M32 internal marker reporter
In short: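 Read-out: fluorescent reporter cDNA fragments resolved by capillary electrophoresis after RT-PCR of total RNA. Transfected HepG2 cells were exposed to chemical for 24 h. Activity scored in the positive direction relative to DMSO.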

[15] = biological target: Oxysterols receptor LXR-alpha (Homo sapiens) (UniProt Q13133); test: ATG_LXRa_TRANS: Attagene TRANS-FACTORIAL HepG2 Assay for human Liver X Receptor alpha (LXRa) (AID 2282980); details: HepG2 Attagene TRANS reporter, LXRa transactivation
Chain of Oxysterols receptor LXR-alpha (Homo sapiens) (Q13133 whole entry, looked up, the tested form may be a part): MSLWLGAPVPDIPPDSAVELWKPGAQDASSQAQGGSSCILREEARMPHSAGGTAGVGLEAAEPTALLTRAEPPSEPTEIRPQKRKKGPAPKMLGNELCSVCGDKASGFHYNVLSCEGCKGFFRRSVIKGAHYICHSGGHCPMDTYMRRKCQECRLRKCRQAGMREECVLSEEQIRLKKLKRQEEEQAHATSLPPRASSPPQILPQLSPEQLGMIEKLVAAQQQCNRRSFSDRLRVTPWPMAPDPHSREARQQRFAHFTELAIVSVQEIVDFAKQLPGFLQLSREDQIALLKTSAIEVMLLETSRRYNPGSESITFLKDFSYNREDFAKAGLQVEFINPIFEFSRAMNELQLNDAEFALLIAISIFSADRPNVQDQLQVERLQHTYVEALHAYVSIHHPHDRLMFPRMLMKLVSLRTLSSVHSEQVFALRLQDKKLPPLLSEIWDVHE
In short: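 HepG2 cells transiently transfected with GAL4-UAS reporter units for chimeric NR-Gal4 proteins, exposed to chemicals for 24 h. Reporter mRNA quantified by RT-PCR and capillary electrophoresis; gain of signal fitted relative to DMSO.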

[16] = biological target: Estrogen-related receptor gamma (Homo sapiens) (UniProt P62508); test: ATG_ERRg_TRANS: Attagene TRANS-FACTORIAL HepG2 Assay for human Estrogen-Related Receptor gamma (ERRg) (AID 2282977); details: HepG2 Attagene TRANS reporter, ERRg transactivation;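 further: hits increase reporter signal over DMSO so potencies reflect activators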
Chain of Estrogen-related receptor gamma (Homo sapiens) (P62508 whole entry, looked up, the tested form may be a part): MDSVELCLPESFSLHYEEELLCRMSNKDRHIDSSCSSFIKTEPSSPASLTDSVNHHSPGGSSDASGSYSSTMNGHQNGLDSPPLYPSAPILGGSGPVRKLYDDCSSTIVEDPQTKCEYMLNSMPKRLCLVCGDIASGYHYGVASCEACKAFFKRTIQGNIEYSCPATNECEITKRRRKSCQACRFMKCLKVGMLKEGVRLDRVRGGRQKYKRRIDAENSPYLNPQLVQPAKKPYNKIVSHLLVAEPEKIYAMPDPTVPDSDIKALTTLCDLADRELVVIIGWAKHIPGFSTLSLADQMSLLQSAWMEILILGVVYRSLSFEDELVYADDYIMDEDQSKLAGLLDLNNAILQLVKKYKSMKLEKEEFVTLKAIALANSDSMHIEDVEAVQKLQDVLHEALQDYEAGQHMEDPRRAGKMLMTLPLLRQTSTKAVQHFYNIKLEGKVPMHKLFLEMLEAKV
In short: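 Readout: fluorescent reporter-mRNA fragments resolved by capillary electrophoresis after RT-PCR and HpaI cut. Cells: transiently transfected HepG2 carrying GAL4-UAS reporters driven by exogenous NR-Gal4 chimeras, dosed 24 h. Activity fitted upward relative to DMSO baseline.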

Measured: AC50

C[C@H]1C(=O)O[C@@H]2CCN3CC=C(COC(=O)[C@](C)(O)[C@]1(C)O)[C@H]23
inactive: [1] | [2] | [3] | [4] | [5] | [6] | [7] | [8] | [9]

CC(C=O)Cc1ccc2c(c1)OCO2 (stereo unspecified)
inactive: [1] | [3] | [4] | [10] | [11] | [6] | [7] | [8]

CCN(CCO)CCO
inactive: [1] | [3] | [12] | [13] | [5] | [6] | [7] | [8] | [9]

Cc1cc(C)cc(C)c1
inactive: [1] | [2] | [3] | [13] | [5] | [14] | [6] | [7] | [8] | [9]

CC(C)CC(C)(c1ccc(O)cc1)c1ccc(O)cc1
active: [1] 8.52 µM | [4] 7.12 µM | [8] 16.9 µM
inactive: [12] | [13] | [5] | [11] | [6] | [7] | [9]

N#CS
inactive: [1] | [3] | [12] | [15] | [13] | [10] | [5] | [7] | [8] | [9]

CCCCCCCCBr
inactive: [1] | [2] | [3] | [12] | [4] | [15] | [10] | [14] | [11] | [6] | [7] | [8] | [9]

C#C[C@]1(O)CC[C@H]2[C@@H]3CCC4=CC(=O)CC[C@]4(C)[C@H]3CC[C@@]21C
inactive: [1] | [13] | [5] | [6] | [7] | [8]

COc1ccc(N)cc1
inactive: [1] | [2] | [3] | [12] | [15] | [13] | [14] | [11] | [7] | [8] | [9]

OCCN(CCO)CCO
inactive: [1] | [3] | [15] | [13] | [5] | [6] | [7] | [8] | [9]

CCC[CH2][Sn]([CH2]CCC)([CH2]CCC)[CH2]CCC
active: [8] 17.3 µM
inactive: [1] | [2] | [12] | [4] | [13] | [6] | [7] | [9]

NNCCO
inactive: [1] | [2] | [16] | [4] | [13] | [10] | [6] | [7] | [8] | [9]

O=C(O)CC(O)(CC(=O)O)C(=O)O
active: [11] 6.74 µM
inactive: [1] | [2] | [15] | [13] | [10] | [7] | [8]

O=C(CBr)c1ccc(O)cc1
inactive: [1] | [2] | [16] | [13] | [6] | [7] | [8]

CC(C)C(C)(N)C#N (stereo unspecified)
inactive: [1] | [2] | [12] | [4] | [13] | [6] | [7] | [8] | [9]

BrCCCCBr
inactive: [1] | [3] | [12] | [15] | [13] | [10] | [5] | [14] | [7] | [8] | [9]

CC1CC(=O)O1 (stereo unspecified)
inactive: [1] | [13] | [10] | [14] | [11] | [7] | [8]

Cc1cc(SCc2sc(-c3ccc(C(F)(F)F)c(F)c3)nc2C)ccc1OCC(=O)O
active: [1] 25.2 µM | [4] 27.1 µM
inactive: [2] | [12] | [13] | [6] | [7] | [8] | [9]

O=C1C[C@@H]2OCC=C3CN4CC[C@]56c7ccccc7N1[C@H]5[C@H]2[C@H]3C[C@H]46
inactive: [1] | [2] | [3] | [15] | [5] | [14] | [11] | [6] | [7] | [8]

ClCc1ccccc1Cl
active: [1] 100 µM
inactive: [2] | [16] | [14] | [11] | [6] | [8] | [9]

CCN(CC)C(=O)C(Cl)=C(C)OP(=O)(OC)OC
inactive: [1] | [12] | [13] | [10] | [5] | [14] | [6] | [7] | [8] | [9]

CC(C)[N+](=O)[O-]
inactive: [1] | [2] | [3] | [12] | [4] | [13] | [10] | [5] | [14] | [6] | [7] | [8] | [9]

Reference: PubChem BioAssay (EPA / NIEHS)
